Assay results: the supplement of paper PMC4166925
± gives the standard deviation of the averaged measurements. Over roughly 33,000 sequences, “E-score (dimensionless, -0.5 to 0.5)” has its median near -0.046; the highest 2% begin near 0.36. The entries come from a sample that favours the highest values as a whole.

Tested on: T1, SpTbr T-box DNA-binding domain (GST fusion)
T1 sequence: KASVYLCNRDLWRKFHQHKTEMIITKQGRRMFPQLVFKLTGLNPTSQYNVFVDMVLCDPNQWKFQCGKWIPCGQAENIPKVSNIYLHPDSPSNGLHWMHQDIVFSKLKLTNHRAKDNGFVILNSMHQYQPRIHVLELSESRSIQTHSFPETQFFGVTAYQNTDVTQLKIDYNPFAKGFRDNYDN
Assay: PBM E-score of 8-mer (E-score (dimensionless, -0.5 to 0.5)); Tbr is Tbrain of the sea star Patiria miniata (Pm) or the sea urchin Strongylocentrotus purpuratus (Sp); higher = stronger binding preference
Conditions: the construct has about 5 more residues each side
Method: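 Universal protein-binding microarray (Agilent AMADID 016060, 60-bp probes with a 35-bp variable region) incubated with 200 nM GST-fused Strongylocentrotus purpuratus Tbr T-box DNA-binding domain (residues 362-554) in PBS pH 7.5. Scored for every ungapped 8-mer (given with its reverse complement) as E-score (range -0.5 to 0.5; >0.45 counts as bound) and Z-score of median probe intensity. Two replicate arrays (datasets 1 and 2).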
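Also: protein at 200 nM in PBS on universal double-stranded arrays.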

| Sequence | PBM E-score of 8-mer |
| --- | --- |
| AGAGGTGA | 0.298 ± 0.023 |
| AGGTGCTA | 0.4822 ± 0.0033 |
| CTTAGCAC | 0.364 ± 0.0057 |
| AAGTGTAA | 0.399 ± 0.018 |
| CCACATTC | 0.14 ± 0.06 |
| CTTTCAAA | -0.203 ± 0.0062 |
| CTTCACGA | 0.167 ± 0.043 |
| CAGAGCTC | -0.265 ± 0.01 |
| CACACTGC | 0.175 ± 0.0027 |
| CCTGCTAA | 0.269 ± 0.031 |
| CCTAACTC | -0.0227 ± 0.032 |
| ACGAAAGA | -0.0823 ± 0.0021 |
| CGTGATAA | 0.27 ± 0.036 |
| CATAAGTC | -0.18 ± 0.0024 |
| AGAATCGC | 0.165 ± 0.045 |
| CATCCTGG | -0.0597 ± 0.01 |
| CCCTCACG | 0.153 ± 0.063 |
| AGAAGACA | 0.0347 ± 0.065 |
| CCACACAA | 0.0877 ± 0.025 |
| CGGCGACA | 0.296 ± 0.018 |
| AACACTTG | 0.3953 ± 0.0019 |
| GTCCACAA | 0.153 ± 0.039 |
| CTCACGCC | 0.397 ± 0.039 |
| TAGTGGGA | -0.0317 ± 0.03 |
| AGGTGCGC | 0.3101 ± 0.0015 |

| Sequence | PBM E-score of 8-mer |
| --- | --- |
| TAACATTA | -0.0674 ± 0.087 |
| CCATGGCG | -0.204 ± 0.015 |
| ACCGAGGA | -0.0878 ± 0.039 |
| CAGCTACG | -0.036 ± 0.0027 |
| CTCAAAAG | -0.147 ± 0.012 |
| CGTTTGGA | -0.0006 ± 0.068 |
| CGGCGCCC | 0.0161 ± 0.043 |
| CCGTGTGA | 0.381 ± 0.017 |
| CAGAGATC | -0.204 ± 0.022 |
| GTATTGAC | -0.0627 ± 0.015 |
| ACAACCCT | 0.0805 ± 0.0049 |
| ATTCGCAA | 0.29 ± 0.016 |
| GATGTCAC | 0.296 ± 0.023 |
| CACAGACC | -0.0948 ± 0.053 |
| GGTGTTAC | 0.4612 ± 0.0021 |
| AGTGTTTG | 0.219 ± 0.041 |
| CCCACCCA | 0.185 ± 0.054 |
| GGTGAAAA | 0.126 ± 0.095 |
| ATCACTTC | 0.226 ± 0.033 |
| GGATCCAC | -0.00958 ± 0.069 |
| GCGCTAAA | 0.338 ± 0.014 |
| GATCGCGC | 0.352 ± 0.025 |
| AAGGTTTG | -0.161 ± 0.046 |
| AGTCTGGG | -0.278 ± 0.029 |
| ACTTTCAA | 0.0855 ± 0.0062 |

| Sequence | PBM E-score of 8-mer |
| --- | --- |
| ACACAGTA | 0.116 ± 0.02 |
| ACGCACCG | 0.0314 ± 0.086 |
| GCCACCCC | 0.181 ± 0.081 |
| GGTAGCTA | -0.314 ± 0.032 |
| ATGTGTTC | 0.111 ± 0.064 |
| CGCGCCTC | 0.365 ± 0.039 |
| GTGTGAGA | 0.4699 ± 0.0024 |
| GGAGGTCA | 0.0169 ± 0.067 |
| CGCTTGAC | 0.136 ± 0.0033 |
| CCTCGTTC | 0.0141 ± 0.013 |
| CTGGTGCC | 0.141 ± 0.076 |
| AACACATG | 0.336 ± 0.046 |
| CACACCGG | 0.175 ± 0.059 |
| AGTCACGG | -0.193 ± 0.0098 |
| ATAGGAGC | -0.181 ± 0.022 |
| CACGCAGA | 0.0713 ± 0.028 |
| ATTCAAGG | -0.262 ± 0.017 |
| GGTGAGAC | 0.3819 ± 0.0012 |
| GCCACGGC | -0.0294 ± 0.015 |
| GACCTACA | -0.0944 ± 0.046 |
| AACCTGAC | 0.121 ± 0.003 |
| TGGGTGAA | -0.137 ± 0.0066 |
| ATTAACAA | 0.14 ± 0.023 |
| GAGTGTGA | 0.478 ± 0.0052 |
| AATTCGCA | 0.321 ± 0.023 |

| Sequence | PBM E-score of 8-mer |
| --- | --- |
| ACCTGGTA | -0.0333 ± 0.028 |
| CTCACATC | 0.377 ± 0.013 |
| ACGACAAC | 0.2279 ± 0.0012 |
| ATGACAAC | 0.222 ± 0.017 |
| ACACCTCC | 0.4854 ± 0.0043 |
| CTTGTCAC | 0.39 ± 0.013 |
| AGACTTAT | 0.00662 ± 0.019 |
| CTCGTATA | -0.142 ± 0.0069 |
| CGTGCGAG | 0.373 ± 0.018 |
| ATAACACA | 0.35 ± 0.028 |
| ACGCGCGC | 0.189 ± 0.056 |
| CAGAGGAG | -0.063 ± 0.011 |
| GTTTCGCA | 0.36 ± 0.02 |
| CGTGAGGA | 0.178 ± 0.011 |
| GTGCCAAA | 0.403 ± 0.0099 |
| CGTCCTGC | -0.234 ± 0.0096 |
| AACCATGG | -0.0415 ± 0.0021 |
| AGAAGGTC | -0.2756 ± 0.0017 |
| CACGTGTA | 0.272 ± 0.0034 |
| GTCATCTA | -0.0343 ± 0.015 |
| GGAGGTGA | 0.374 ± 0.035 |
| CTGACAGC | 0.318 ± 0.0042 |
| CTTCGCAC | 0.461 ± 0.015 |
| ACTGTCTG | 0.126 ± 0.021 |
| CATGGGCC | -0.352 ± 0.015 |

| Sequence | PBM E-score of 8-mer |
| --- | --- |
| CTTCACCC | 0.123 ± 0.04 |
| CTGCGAAG | 0.2479 ± 0.0022 |
| CGTAGCCA | -0.196 ± 0.073 |
| CCTCCTAA | -0.2059 ± 0.001 |
| GCGAATAC | 0.228 ± 0.018 |
| AGGTGAGC | 0.2602 ± 0.00092 |
| AATCGCAT | 0.113 ± 0.0034 |
| CTGCTAAA | 0.0425 ± 0.15 |
| ACCTACTA | 0.17 ± 0.057 |
| CGCTAACC | 0.19 ± 0.0091 |
| GTTTCACA | 0.38 ± 0.012 |
| ATCGCGAA | 0.367 ± 0.032 |
| CGCTACAA | 0.107 ± 0.069 |
| ATCCAGCC | -0.0901 ± 0.0022 |
| GCAACACC | 0.439 ± 0.0069 |
| TACCTCAA | -0.13 ± 0.045 |
| ATAGCACC | 0.387 ± 0.011 |
| ATCTGTAG | -0.206 ± 0.018 |
| GCCGGATA | -0.321 ± 0.0046 |
| GATGACAC | 0.402 ± 0.0092 |
| AGCAACAC | 0.376 ± 0.026 |
| AGTTCACA | 0.442 ± 0.013 |
| GAACTTAC | -0.0233 ± 0.034 |
| GGACTTGA | -0.12 ± 0.047 |
| CGGTGTGC | 0.0403 ± 0.015 |

| Sequence | PBM E-score of 8-mer |
| --- | --- |
| GTCTATAA | -0.0104 ± 0.0026 |
| ACTTCTAC | 0.037 ± 0.013 |
| TTCGCGAA | 0.3584 ± 0.0003 |
| ACGCGAAC | 0.276 ± 0.003 |
| CGTTGACA | 0.414 ± 0.0098 |
| CAATCCTA | -0.0316 ± 0.041 |
| GCCAATCC | -0.0232 ± 0.048 |
| TCTGAGAA | -0.238 ± 0.12 |
| GGTTCGCA | 0.378 ± 0.0054 |
| AGTGTTGC | 0.346 ± 0.0099 |
| AGGTGACA | 0.469 ± 0.015 |
| ACCGGTAC | -0.1754 ± 0.0017 |
| ACTGACAC | 0.349 ± 0.011 |
| CGATGCAG | -0.164 ± 0.022 |
| ACACCAAA | 0.315 ± 0.013 |
| TATGTCAA | 0.159 ± 0.0082 |
| CTTCACGC | 0.409 ± 0.01 |
| ATGGTGTG | 0.39 ± 0.023 |
| AAACACCT | 0.442 ± 0.015 |
| AGGCGTCA | 0.41 ± 0.005 |
| CGGAGACA | -0.0395 ± 0.021 |
| GGCAGGGA | -0.182 ± 0.062 |
| AACGTTAT | 0.0135 ± 0.06 |
| ACGTGTCG | 0.362 ± 0.015 |
| ATTACTTA | -0.154 ± 0.05 |

| Sequence | PBM E-score of 8-mer |
| --- | --- |
| AGTGCTAG | 0.265 ± 0.049 |
| GGATACAA | 0.0747 ± 0.011 |
| ACAGTTGA | 0.2 ± 0.059 |
| CTACTGTC | 0.1 ± 0.024 |
| CTGAGAAC | 0.0561 ± 0.038 |
| AATTCAGC | -0.016 ± 0.024 |
| TCCGCGAA | 0.2876 ± 0.00083 |
| ACGCGAAG | 0.185 ± 0.027 |
| CGTGACGA | 0.311 ± 0.029 |
| ATGTGATA | 0.254 ± 0.024 |
| TCTGCGAA | 0.202 ± 0.04 |
| GGAGCTAA | -0.165 ± 0.013 |
| TCAAGGAA | -0.0393 ± 0.033 |
| ATTTCACA | 0.4303 ± 0.0022 |
| TAGTGTGA | 0.453 ± 0.011 |
| GCCGTGAA | 0.354 ± 0.018 |
| GGCCACAC | 0.3886 ± 0.00083 |
| ACAATTCA | 0.163 ± 0.069 |
| AACCTCCC | -0.0867 ± 0.0052 |
| AGGAGGGG | 0.0237 ± 0.0028 |
| CGTTGTTC | -0.116 ± 0.067 |
| GAACGCCC | 0.138 ± 0.0086 |
